Test results taken from PubChem BioAssay (NCATS).
Inconclusive results are not listed. The source made the active and inactive calls. Unless noted, the call rests on the fitted dose curve; in most records, active means well fitted curve in the direction sought with a large enough effect; inconclusive means small, poorly fitted or top-dose-only effect, or another doubt; inactive means no such curve, though single readings can be large; an effect the other way counts as inactive or inconclusive.

Experiments:
[1] = qHTS for Inhibitors of the Functional Ribonucleoprotein Complex (vRNP) of Lassa (LASV) Arenavirus: Viability assay - alamar blue signal for LASV Primary Screen (AID 1347083; calls by dose curve; tested in HEK293 reporter line; further: nearly all actives have a fitted effect of over 80% in size)
[2] = qHTS for Inhibitors of the Functional Ribonucleoprotein Complex (vRNP) of Lymphocytic Choriomeningitis Arenaviruses (LCMV): Viability assay - alamar blue signal for LCMV Primary Screen (AID 1347085; calls by dose curve; tested in HEK293 reporter line; further: nearly all actives have a fitted effect of over 80% in size)
[3] = biological target: Nucleoprotein (Lymphocytic choriomeningitis virus (strain Armstrong)) (UniProt P09992); assay: qHTS for Inhibitors of the Functional Ribonucleoprotein Complex (vRNP) of Lymphocytic Choriomeningitis Arenaviruses (LCMV): LCMV Primary Screen - GLuc reporter signal (AID 1347086; calls by dose curve; further: nearly all actives have a fitted effect of over 70% in size)
[4] = qHTS of pediatric cancer cell lines to identify multiple opportunities for drug repurposing: Primary screen for TC32 cells (AID 1347089); further: nearly all actives have a fitted effect of over 60% in size
In short: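 Luminescent ATP read-out (CellTiter-Glo) of metabolically active TC32 cells after 48 h exposure. Concentration-response curves came from 11-point (MIPE, 0.78 nM–46 µM) or 8-point (NPC, 0.59 nM–46 µM) primary titrations; follow-up used 11 points.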

[5] = qHTS of pediatric cancer cell lines to identify multiple opportunities for drug repurposing: Primary screen for DAOY cells (AID 1347090); further: nearly all actives have a fitted effect of over 55% in size
In short: (§1)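 Cell viability, CellTiter-Glo luminescence; 500-1,000 cells/well, 8- or 11-point titration, 48 h compound exposure at 37 degrees C, 5% CO2. Controls: DMSO neutral, bortezomib 2.3 µM final as positive.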

[6] = qHTS of pediatric cancer cell lines to identify multiple opportunities for drug repurposing: Primary screen for SJ-GBM2 cells (AID 1347091)
In short: as §1

[7] = qHTS of pediatric cancer cell lines to identify multiple opportunities for drug repurposing: Primary screen for A673 cells (AID 1347092); further: nearly all actives have a fitted effect of over 45% in size
In short: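 Cell viability of A673 measured by CellTiter-Glo ATP luminescence after 48 hours compound exposure. Dilution series spanned 0.78 nM to 46 µM (MIPE, 11-point) or 0.59 nM to 46 µM (NPC, 8-point); bortezomib 2.3 uM positive control.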

[8] = qHTS of pediatric cancer cell lines to identify multiple opportunities for drug repurposing: Primary screen for SK-N-MC cells (AID 1347093)
In short: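 Metabolically active cells were quantified by ATP-dependent luminescence (CellTiter-Glo, 15 min at room temperature) following 48 h treatment. Cells had been plated at 500-1,000 per well and settled for 5 h beforehand.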

[9] = qHTS of pediatric cancer cell lines to identify multiple opportunities for drug repurposing: Primary screen for BT-37 cells (AID 1347094)
In short: (§2)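 Cells plated at 500-1,000/well in growth medium, compounds added after 5 h. MIPE tested at 11 points (from 0.78 nM), NPC at 8 points (from 0.59 nM). CellTiter-Glo luminescence after 48 h; concentration-response curves from primary screen.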

[10] = qHTS of pediatric cancer cell lines to identify multiple opportunities for drug repurposing: Primary screen for NB-EBc1 cells (AID 1347095)
In short: as §2

Measured: Potency
Potency means the concentration at half of the fitted maximal effect.

Nucleoprotein (Lymphocytic choriomeningitis virus (strain Armstrong)), sequence (P09992 whole entry, looked up): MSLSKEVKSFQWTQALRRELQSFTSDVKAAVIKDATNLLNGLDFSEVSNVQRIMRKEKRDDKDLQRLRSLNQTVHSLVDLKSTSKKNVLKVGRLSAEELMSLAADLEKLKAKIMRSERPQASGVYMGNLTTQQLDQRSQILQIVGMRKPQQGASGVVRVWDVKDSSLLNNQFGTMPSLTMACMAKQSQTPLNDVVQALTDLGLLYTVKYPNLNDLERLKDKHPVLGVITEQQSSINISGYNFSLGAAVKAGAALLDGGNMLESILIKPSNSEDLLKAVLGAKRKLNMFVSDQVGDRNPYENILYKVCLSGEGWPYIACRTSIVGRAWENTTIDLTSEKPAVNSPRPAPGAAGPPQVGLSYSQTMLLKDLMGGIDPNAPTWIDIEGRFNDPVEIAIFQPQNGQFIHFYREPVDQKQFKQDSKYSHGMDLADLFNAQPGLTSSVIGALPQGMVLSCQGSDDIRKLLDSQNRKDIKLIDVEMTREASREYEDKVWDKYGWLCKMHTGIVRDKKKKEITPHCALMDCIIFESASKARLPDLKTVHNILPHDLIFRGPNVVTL

C[C@H]([C@H](O)CCC(C)(C)O)[C@H]1CC[C@@]2(O)C3=CC(=O)[C@@H]4C[C@@H](O)[C@@H](O)C[C@]4(C)[C@@H]3CC[C@]12C
inactive: all assays above

Nc1c(Cl)c(Cl)c(Cl)c(Cl)c1Cl
inactive: all assays above

CC(C)(C)[C@]1(O)C[C@@H]2OC(=O)C[C@@]23C(=O)O[C@@H]2OC(=O)[C@H](O)C213 (stereo partly specified)
not listed: [9]
inactive: all other assays above

c1ccc2c(CN3CCNCC3)cccc2c1
active: [8] 29600 nM
not listed: [9]
inactive: all other assays above

CC1=C(C(=O)O)N2C(=O)[C@@H](N)[C@H]2SC1
inactive: all assays above

C=CC(=O)NCNC(=O)C=C
not listed: [9]
inactive: all other assays above

C[C@]12CCC(=O)C(O)=C1CC[C@@H]1[C@H]3CCC(=O)[C@@]3(C)CC[C@@H]12
inactive: all assays above

O=C(O)COc1ccccc1
inactive: all assays above

CC[N+]1(CCOC(=O)C(O)(c2ccccc2)c2ccccc2)CCCCC1
inactive: all assays above

CCC(=O)O[C@@H]1C=C2CCC3C(CCC4(C)C3CC[C@@H]4OC(=O)CC)C2CC1 (stereo partly specified)
inactive: all assays above

COC1=CC(C)=C[C@@H](C)[C@@H](O)[C@@H](C)CC(C)=CC=C[C@H](OC)[C@H]([C@@H](C)[C@@H](O)[C@H](C)[C@@]2(O)C[C@@H](O)[C@H](C)[C@@H](C(C)C)O2)OC1=O
active: [1] 76.9 nM | [2] 34.3 nM | [3] 48.5 nM | [4] 330 nM | [5] 2.3 nM | [6] 1 nM | [7] 3.7 nM | [8] 2.1 nM | [10] 1 nM

C[C@@H]1O[C@@H](O[C@@H]2C=C3CC[C@@H]4[C@@H](CC[C@]5(C)[C@H](c6ccc(=O)oc6)CC[C@@]45O)[C@@]3(C)CC2)[C@H](O)[C@H](O)[C@H]1O
active: [1] 68.5 nM | [2] 54.4 nM | [3] 76.9 nM | [4] 41.5 nM | [5] 14.8 nM | [6] 8.3 nM | [7] 14.8 nM | [8] 8.3 nM | [9] 9.7 nM | [10] 41.8 nM
